# Measurements reported in PubChem BioAssay (NCATS).
# Values joined by “and” are separate entries in the source; they are usually repeats but may differ in a detail not shown here. Equal values may be shown once. Records with an inconclusive call do not appear. Values without a mark were called inactive. Active and inactive are the calls of the source. Unless noted, calls come from the whole dose curve; as a rule, active = well fitted curve in either direction with a large enough effect (not every such curve was filed as active); inconclusive = small, poorly fitted or top-dose-only effect, or another doubt; inactive = flat fitted curve, though single readings scatter.
# Tested on: not listed separately
# Experiment: AP1 Signaling Pathway (AID 357);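 note: ME-180 reporter cells stimulated with EGF at its EC50 level; % is set by controls: 0 for no effect and ±100 for the full control effect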
# Conditions: ME-180 AP-1-bla reporter, EGF-induced, beta-lactamase ratio, 5 h; at 17.2 µM (top of the series)
# Summary of the method: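 A ratiometric CCF4 readout (405 nm excitation; 460 and 530 nm emission) quantified AP-1-driven beta-lactamase in ME-180 cells after 5 h with compound and EC50 EGF; AC50 values were derived for activators and inhibitors.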
row,Compound,"activity change, negative = inhibition"
1,C[C@]12CC[C@H]3[C@@H](CCC4=CC(=O)CC[C@@]43C)[C@@H]1CC[C@@H]2C(=O)CO,12.4%
2,Cc1ccnc(NS(=O)(=O)c2ccc(N)cc2)n1,17.4%
3,Oc1c(Cl)cc(Cl)cc1Sc1cc(Cl)cc(Cl)c1O,-12.3%
4,CC(=O)OCC(=O)[C@@]1(O)[C@H](C)C[C@H]2[C@@H]3CCC4=CC(=O)C=C[C@]4(C)[C@@]3(F)[C@@H](O)C[C@@]21C,-10.4%
5,CC(=O)O[C@]1(C(C)=O)CC[C@H]2[C@@H]3C[C@H](C)C4=CC(=O)CC[C@]4(C)[C@H]3CC[C@@]21C,15.9%
6,Cc1cccc(C)c1NC(=O)CN1CCN(CCCC(c2ccc(F)cc2)c2ccc(F)cc2)CC1,4.39%
7,CCCC1O[C@@H]2C[C@H]3[C@@H]4CCC5=CC(=O)C=C[C@]5(C)[C@H]4[C@@H](O)C[C@]3(C)[C@]2(C(=O)CO)O1 (some centres undefined),2.92%
8,CCN1CCN(c2cc3c(cc2F)c(=O)c(C(=O)O)cn3C2CC2)CC1,4.63%
9,CN(C)CCCOc1nn(Cc2ccccc2)c2ccccc12,10.8%
10,CC(=O)c1ccc2c(c1)N(CCCN1CCC(CCO)CC1)c1ccccc1S2,4.33%
11,CCC(C(=O)OCCN(CC)CC)c1ccccc1 (centres undefined),1.42%
12,O=C(OCCOCCO)c1ccccc1Nc1cccc(C(F)(F)F)c1,-27.7%
13,C[C@@H](CN(C)C)CN1c2ccccc2Sc2ccccc21,82.2% [activator] (active)
14,CC(C)(C)CC(C)(C)c1ccc(OCCOCC[N+](C)(C)Cc2ccccc2)cc1,-12.6%
15,CCC(NC(C)C)C(O)c1ccc(O)c(O)c1 (centres undefined),-6.11%
16,CCCC(=O)Nc1ccc(OCC(O)CNC(C)C)c(C(C)=O)c1 (centres undefined),0.101%
17,CCN(CC)C(=O)N1CCN(C)CC1,1.31%
18,CC(=O)OCC(=O)[C@@]1(OC(C)=O)[C@@H](C)C[C@H]2[C@@H]3C[C@H](F)C4=CC(=O)C=C[C@]4(C)[C@@]3(F)[C@@H](O)C[C@@]21C,-3.12%
19,Nc1nc2ncc(CNc3ccc(C(=O)N[C@@H](CCC(=O)O)C(=O)O)cc3)nc2c(=O)[nH]1,0.033%
20,CCN(CCCCOC(=O)c1ccc(OC)c(OC)c1)C(C)Cc1ccc(OC)cc1 (centres undefined),-6.87%
21,NCCCC[C@H](N[C@@H](CCc1ccccc1)C(=O)O)C(=O)N1CCC[C@H]1C(=O)O,3.25%
22,O=C(COc1ccc(Cl)cc1)N1CCN(Cc2ccc3c(c2)OCO3)CC1,-14.6%
23,CN1CCN(C(c2ccccc2)c2ccccc2)CC1,4.01%
24,C[C@H]1C[C@H]2[C@@H]3CCC4=CC(=O)C=C[C@]4(C)[C@@]3(Cl)[C@@H](O)C[C@]2(C)[C@@]1(O)C(=O)CO,-9.37%
25,CC(=O)OCC(=O)[C@@]12OC(C)(C)O[C@@H]1C[C@H]1[C@@H]3C[C@H](F)C4=CC(=O)C=C[C@]4(C)[C@@]3(F)[C@@H](O)C[C@@]12C,-9.69%
26,CCn1cc(C(=O)O)c(=O)c2cnc(N3CCCC3)nc21,5.94%
27,CN1CCN(CCCN2c3ccccc3Sc3ccc(S(=O)(=O)N(C)C)cc32)CC1,16.8%
28,CC1(C)O[C@@H]2C[C@H]3[C@@H]4C[C@H](F)C5=CC(=O)CC[C@]5(C)[C@H]4[C@@H](O)C[C@]3(C)[C@]2(C(=O)CO)O1,-0.38%
29,CCCCCCCCCCCCCCCC[N+](C)(C)CCN(Cc1ccc(OC)cc1)c1ncccn1,21.6%
30,CCCCOc1ccc(C(=O)CCN2CCCCC2)cc1,18.2% and 12.3%

# Same assay, conditions: ME-180 (cervical carcinoma) AP-1-bla reporter, EGF-induced, beta-lactamase ratio, 5 h; at 38 µM (top of the series)
row,Compound,"activity change, negative = inhibition"
1,CC(C)COC(=O)OCN1C(=O)CN(CCN2CC(=O)N(COC(=O)OCC(C)C)C(=O)C2)CC1=O,5.55%
2,O=C1CCC(c2ccc(-n3ccnc3)cc2)=NN1,14.9%
3,C[C@@H]1C(=O)NC2=Nc3cccc(Cl)c3CN21,9.37%
4,CN1CCC[C@@H]1c1cccnc1,12.2%
5,Nc1cc(Cl)c(NC2=NCCN2)c(Cl)c1,2.68%

# Target: Cytochrome P450 1A2 (Homo sapiens) (UniProt P05177)
# Experiment: p450-cyp1a2 (AID 410; calls by dose curve; note: potency is the fitted concentration of half-maximal effect;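 for activity change, negative = inhibition: -100% = full effect of reference inhibitor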)
# Conditions: recombinant CYP1A2, luciferin-ME demethylation, luminescence; series mostly up to 25.6 µM; activity change, negative = inhibition: at the top concentration
# Summary of the method: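 Luminescent demethylation readout: Luciferin-ME (100uM, equal to Km) turned over by 20nM CYP1A2 for 60 min at room temperature after NADPH regeneration addition, following 10 min compound preincubation. Normalization used 57 uM furafylline as full inhibition.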
# Sequence of Cytochrome P450 1A2 (Homo sapiens) (P05177 whole entry, looked up): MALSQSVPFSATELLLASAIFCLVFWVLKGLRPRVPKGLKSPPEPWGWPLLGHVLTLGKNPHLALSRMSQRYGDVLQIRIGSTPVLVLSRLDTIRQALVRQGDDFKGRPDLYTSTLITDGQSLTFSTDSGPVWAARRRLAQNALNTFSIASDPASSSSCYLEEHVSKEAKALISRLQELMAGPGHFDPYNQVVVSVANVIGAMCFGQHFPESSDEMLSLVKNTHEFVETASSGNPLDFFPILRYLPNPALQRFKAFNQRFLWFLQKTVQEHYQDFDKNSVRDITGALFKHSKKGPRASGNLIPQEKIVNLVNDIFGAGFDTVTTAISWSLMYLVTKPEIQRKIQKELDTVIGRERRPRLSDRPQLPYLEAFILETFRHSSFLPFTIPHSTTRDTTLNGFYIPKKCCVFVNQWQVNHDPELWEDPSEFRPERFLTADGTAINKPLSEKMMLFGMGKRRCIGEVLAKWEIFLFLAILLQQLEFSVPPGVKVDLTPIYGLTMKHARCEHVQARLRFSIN
Compound,"activity change, negative = inhibition",Potency
Cc1ccnc(NS(=O)(=O)c2ccc(N)cc2)n1,-8.3%,
CC(C)COC(=O)OCN1C(=O)CN(CCN2CC(=O)N(COC(=O)OCC(C)C)C(=O)C2)CC1=O,-4.9% [at 57 µM],
O=C1CCC(c2ccc(-n3ccnc3)cc2)=NN1,,0.158 µM (active)
CCN(CC)C(=O)N1CCN(C)CC1,-5.6%,
Nc1nc2ncc(CNc3ccc(C(=O)N[C@@H](CCC(=O)O)C(=O)O)cc3)nc2c(=O)[nH]1,-5.3%,
O=C(COc1ccc(Cl)cc1)N1CCN(Cc2ccc3c(c2)OCO3)CC1,,5.01 µM (active)
CN1CCN(C(c2ccccc2)c2ccccc2)CC1,-3.6%,
CN1CCN(CCCN2c3ccccc3Sc3ccc(S(=O)(=O)N(C)C)cc32)CC1,,12.6 µM (active)
CCCCOc1ccc(C(=O)CCN2CCCCC2)cc1,,3.16 µM (active)
